Inconclusive results are not listed. The source made the active and inactive calls. How the source made its calls, unless noted: active means hit-call score of the fitted dose curve at least 0.9, where 1 is the maximum; inconclusive means response in the unintended direction; inactive means score below 0.9.

Read-out in experiment [1]: X-box binding protein 1 (XBP1), XBP1 (gene 7494)
As to the kind of experiment: LTEA_HepaRG_XBP1: Life Technologies and Expression Analysis (LTEA) Assay for X-box binding protein 1 (XBP1) using HepaRG (AID 2283540; active means hit-call score of the fitted dose curve at least 0.9, where 1 is the maximum; inactive means score below 0.9). To be noted: mRNA level, 48 h; actives raise or lower the signal. The essentials:
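XBP1 transcript by qRT-PCR (housekeeping-normalized: ACTB, GAPDH, POLR2A) after 48 h chemical treatment of HepaRG cells, 8-point half-log series topping at 100 uM, vehicle 0.5% DMSO. Gain and loss of signal fitted relative to DMSO.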

Experiment [2] is described as follows: LTEA_HepaRG_LDH_cytotoxicity: Cytotoxicity Assessment in the Life Technologies and Expression Analysis (LTEA) Assay (AID 2283563).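 On AC50: LDH activity released into spent culture medium as a marker of cell death.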 The gist of the method:
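LDH release into culture medium read after 48 h chemical treatment of HepaRG cells. Duplicate wells, eight-point half-log series topping at 100 uM, 0.5% DMSO vehicle and baseline.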

Experiment [3] can be described thus: TOX21_p53_BLA_p2_viability: Viability Assessment in the Tox21 HCT-116 p53 Agonism Beta-lactamase Assay, Phase 2 (AID 2283591).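 Further: compound exposure lasted 16 h at 37 °C; actives lower the ATP signal meaning cytotoxicity.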 The gist of the method: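 HCT116 p53-bla cells, 4000/well, dosed after 5 h plating (217-fold dilution of DMSO stocks) and incubated 16 h at 37C. Viability taken as cellular ATP by CellTiter-Glo luminescence after 30 min RT; signal loss marks cytotoxicity.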

In experiment [4] the target is Cellular tumor antigen p53 (Homo sapiens) (UniProt P04637). Put plainly: TOX21_p53_BLA_p2_ratio: Tox21 HCT-116 p53 Agonism Beta-lactamase Assay, Ratio, Phase 2 (AID 2283592). The essentials:
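Read-out is the blue/green (460/530 nm, 405 nm excitation) ratio after 2 h CCF4-AM loading, fitted as gain versus DMSO. Compounds, pinned at 217-fold dilution from DMSO stocks, stayed 16 h on HCT-116 beta-lactamase reporter cells seeded 5 h earlier.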

A short description of experiment [5]: TOX21_p53_BLA_p3_viability: Viability Assessment in the Tox21 HCT-116 p53 Agonism Beta-lactamase Assay, Phase 3 (AID 2283593).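 Further: cells exposed to compound for 16 h before reading.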 The gist of the method:
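HCT116 cells, 4000/well, dosed 5 h after plating by pin transfer (217-fold dilution from DMSO stock) and incubated 16 h at 37C, 5% CO2. Viability read as ATP luminescence with CellTiter-Glo after 30 min at room temperature.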

In experiment [6] the target is Cellular tumor antigen p53 (Homo sapiens) (UniProt P04637). As to the kind of experiment: TOX21_p53_BLA_p3_ratio: Tox21 HCT-116 p53 Agonism Beta-lactamase Assay, Ratio, Phase 3 (AID 2283596). The gist of the method: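 Cells were seeded at 4000/well, rested 5 h at 37C, then dosed with DMSO compound solutions (217-fold dilution) for 16 h. CCF4-AM substrate was loaded for 2 h at room temperature, and the 460/530 nm emission ratio was fitted for gain of signal versus DMSO.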
Cellular tumor antigen p53 (Homo sapiens), sequence (P04637 whole entry, looked up): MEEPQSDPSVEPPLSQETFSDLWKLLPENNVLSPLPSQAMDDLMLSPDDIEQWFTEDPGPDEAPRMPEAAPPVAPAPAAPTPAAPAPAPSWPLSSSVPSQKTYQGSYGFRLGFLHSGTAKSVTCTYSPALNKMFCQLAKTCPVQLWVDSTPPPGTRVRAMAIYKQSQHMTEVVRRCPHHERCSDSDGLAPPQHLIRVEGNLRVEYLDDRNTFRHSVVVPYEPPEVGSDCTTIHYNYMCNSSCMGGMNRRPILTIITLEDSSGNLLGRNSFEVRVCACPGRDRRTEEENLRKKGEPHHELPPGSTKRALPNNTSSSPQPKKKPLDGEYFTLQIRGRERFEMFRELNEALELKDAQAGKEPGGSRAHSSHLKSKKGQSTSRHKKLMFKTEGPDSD

The nature of experiment [7]: TOX21_p53_BLA_p4_viability: Viability Assessment in the Tox21 HCT-116 p53 Agonism Beta-lactamase Assay, Phase 4 (AID 2283597).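 Further: hits lower the luminescence signal meaning cytotoxicity.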 The essentials: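 Cytotoxicity as reduced cellular ATP (CellTiter-Glo luminescence, 30 min room temperature), measured in the same wells following the CCF4 FRET p53 reading. Human HCT-116 cells received compounds in DMSO (217-fold dilution) for 16 h.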

Experiment [8] deals with Cellular tumor antigen p53 (Homo sapiens) (UniProt P04637). Put plainly: TOX21_p53_BLA_p5_ratio: Tox21 HCT-116 p53 Agonism Beta-lactamase Assay, Ratio, Phase 5 (AID 2283599). The gist of the method: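 HCT-116 p53-bla cells (4000/well) plated 5 h, dosed with compound (217-fold DMSO dilution) for 16 h at 37 C; CCF4-AM substrate 2 h at room temperature. Activity is the 460/530 nm emission ratio (405 nm excitation), fitted in gain-of-signal direction versus DMSO.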

Experiment [9] is described as follows: ATG_XTT_Cytotoxicity: Cytotoxicity Assessment in the Attagene TRANS-FACTORIAL HepG2 Assay (AID 2283584). The gist of the method:
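Viability endpoint from XTT after 24 h chemical exposure of reporter-transfected human HepG2 liver cells; signal loss fitted relative to DMSO negative control.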

The nature of experiment [10]: TOX21_p53_BLA_p5_viability: Viability Assessment in the Tox21 HCT-116 p53 Agonism Beta-lactamase Assay, Phase 5 (AID 2283600). The gist of the method: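 Viability came from CellTiter-Glo ATP luminescence, read after 30 min at room temperature. Before this, HCT-116 p53-bla cells (4000/well) had 16 hours of compound exposure at 37C, with DMSO stocks diluted 217-fold on transfer.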

One may read the AC50 as the concentration giving half of the maximal activity seen. Consider `Nc1c(Cl)c(Cl)nc(C(=O)O)c1Cl`, for which the result in experiment [1], in experiment [2], in experiment [3], in experiment [5], in experiment [6] and in experiment [7] was inactive. In addition, the result in experiment [8] was inactive. Further, the concentration at half-maximal activity (AC50) in experiment [4] was 75.6 µM (active).

As to `CCN(CC)C(=O)C(C)Oc1cccc2ccccc12` (stereo unspecified), the concentration at half-maximal activity (AC50) in experiment [1] is 50 µM (active). Also, the call in experiment [2], in experiment [9], in experiment [3], in experiment [4], in experiment [6] and in [7] was inactive. In addition, the result in [8] was inactive.

In the case of `O=C(Nc1ccccc1-c1ccc(Cl)cc1)c1cccnc1Cl`, the compound was classed as inactive in [1], in experiment [2], in experiment [3], in experiment [4], in experiment [5] and in [6]. Moreover, the compound was classed as inactive in [7] and in [8].

As for `COC(=O)N(C(=O)N1CO[C@@]2(C(=O)OC)Cc3cc(Cl)ccc3C2=N1)c1ccc(OC(F)(F)F)cc1`, the outcome in experiment [1], in experiment [3], in experiment [5], in [6], in experiment [7] and in experiment [8] was inactive. For the same compound, the half-maximal activity concentration (AC50) in [2] was 60.5 µM (active); in [4], 46.3 µM (active).

As for `CN/C(=N\[N+](=O)[O-])NCc1cnc(Cl)s1`, the compound was classed as inactive in [1], in experiment [2], in experiment [3], in experiment [4] and in [7].

For the compound `COCC(C)N(C(=O)CCl)c1c(C)csc1C` (stereo unspecified), the call in [1], in [2], in experiment [3], in [4], in [6] and in experiment [7] was inactive. The outcome in [8] was inactive.

Take `Nc1cnn(-c2ccccc2)c(=O)c1Cl`: the result in experiment [1], in [2], in experiment [3], in experiment [4] and in experiment [6] was inactive.

Regarding `CCCN(CC)CC1COC2(CCC(C(C)(C)C)CC2)O1` (stereo unspecified), the compound was called inactive in experiment [1], in [2], in experiment [3], in experiment [4], in [5] and in experiment [7].

Consider `COC(=O)NS(=O)(=O)c1ccc(N)cc1`, for which the result in experiment [1], in experiment [2], in experiment [3], in [4], in experiment [5] and in [6] was inactive. Besides, in [8], the result was inactive.

`CCN(CC)c1nc(C)cc(OP(=S)(OC)OC)n1`: the outcome in experiment [1], in experiment [2], in experiment [3], in experiment [4], in experiment [6] and in experiment [7] was inactive. The result in experiment [8] was inactive.

`CNC(=O)N(C)c1nnc(C(C)(C)C)s1`: the result in experiment [1], in experiment [2], in experiment [3], in experiment [4], in experiment [6] and in [7] was inactive. Besides, the outcome in experiment [8] and in experiment [10] was inactive.

On to `CC1(C)CON(Cc2ccccc2Cl)C1=O`, for which the outcome in experiment [1], in experiment [2], in experiment [5], in experiment [6], in experiment [7] and in [8] was inactive.

As for `CCCCOCN(C(=O)CCl)c1c(CC)cccc1CC`, the compound was called inactive in experiment [1], in experiment [2], in experiment [3], in experiment [4] and in experiment [6]. Further, the AC50 in [7] was 67.9 µM (active).

`Cc1cc(C)nc(Nc2ccccc2)n1`: the result in experiment [1], in experiment [2], in experiment [3], in experiment [4], in experiment [6] and in experiment [7] was inactive. The outcome in [8] and in experiment [10] was inactive.

With `CC(C)Nc1nc(Cl)nc(NC(C)C)n1`, the outcome in experiment [1], in experiment [2], in experiment [4] and in experiment [6] was inactive.

Consider `CCOc1nc(F)cc2nc(S(=O)(=O)Nc3c(Cl)cccc3Cl)nn12`, for which the compound was classed as inactive in experiment [1], in experiment [6], in experiment [7] and in [8].

With `COP(=O)(OC)O/C(C)=C/C(=O)N(C)C`, the call in experiment [1], in [2], in experiment [3] and in [8] was inactive.

In the case of `COc1cc(Cl)c(OC)cc1Cl`, the result in [1], in [2], in [4], in experiment [6] and in experiment [8] was inactive.

Turning to `C=CCOC(=O)C(C)(C)OC(=O)c1cc(-n2c(=O)cc(C(F)(F)F)n(C)c2=O)ccc1Cl`, the outcome in experiment [1], in [2], in experiment [3], in experiment [4], in experiment [6] and in [7] was inactive. In addition, the result in experiment [8] was inactive.

Regarding `CCCC(=NOCC)C1=C(O)CC(CC(C)SCC)CC1=O` (stereo unspecified), the outcome in experiment [1], in experiment [2], in experiment [4], in experiment [6] and in experiment [7] was inactive.

On to `Nc1c(Cl)c(F)nc(OCC(=O)O)c1Cl`, for which the compound was called inactive in experiment [1], in experiment [2], in experiment [3], in experiment [4], in experiment [5] and in [6]. The outcome in experiment [8] and in [10] was inactive.

`Cc1cnc(C2=NC(C)(C(C)C)C(=O)N2)c(C(=O)O)c1` (stereo unspecified): the compound was classed as inactive in experiment [1], in experiment [2] and in [7].

With `CC(C)C1(C)N=C(c2ncccc2C(=O)O)NC1=O` (stereo unspecified), the outcome in experiment [1], in [2], in experiment [4], in experiment [6], in experiment [7] and in [8] was inactive.

In the case of `COc1cc(OC)nc(NC(=O)NS(=O)(=O)c2ncccc2OCC(F)(F)F)n1`, the outcome in experiment [1], in [2], in [3], in experiment [5], in [6] and in experiment [7] was inactive. The result in [8] was inactive.

On to `CNC(=O)Oc1cccc2ccccc12`, for which the compound was classed as inactive in experiment [1], in experiment [2], in [4], in experiment [5], in [6] and in [7]. Further, the outcome in experiment [8] was inactive.

As to `CCOc1nc(C(Cl)(Cl)Cl)ns1`, the AC50 in experiment [1] is 0.83 µM (active). Further, the outcome in experiment [2], in [4], in [5], in experiment [7] and in [8] was inactive.

Turning to `O=P(O)(O)CCCl`, the call in [1], in [2], in experiment [4], in experiment [6], in [8] and in experiment [10] was inactive.

In the case of `CCOP(=S)(OCC)Oc1nc(Cl)n(C(C)C)n1`, the outcome in experiment [1], in experiment [2], in experiment [4], in [6] and in experiment [8] was inactive.

Turning to `O=c1n(Cl)c(=O)n(Cl)c(=O)n1Cl`, the compound was called inactive in [1], in experiment [2], in experiment [3], in experiment [4], in experiment [5] and in experiment [8].

As for `CN=C=S`, in experiment [1], the AC50 was 17.3 µM (active). For the same compound, the compound was called inactive in [2], in [3], in experiment [4], in [6], in [7] and in experiment [8].

On to `COC(=O)c1c(C(F)F)nc(C(F)(F)F)c(C2=NCCS2)c1CC(C)C`, for which the outcome in experiment [1], in experiment [2], in experiment [4], in experiment [6], in [7] and in experiment [8] was inactive.

Regarding `CCSC(=O)N1CCCCCC1`, the call in experiment [1], in [2], in experiment [3], in experiment [5], in [6] and in experiment [8] was inactive. In addition, the result in [10] was inactive.

Regarding `N#CN=C1SCCN1Cc1ccc(Cl)nc1`, the compound was called inactive in experiment [1], in [2], in experiment [5], in experiment [6] and in [8].

On to `Clc1cccc(C(Cl)(Cl)Cl)n1`, for which the outcome in [1], in experiment [2], in [3], in [5], in [6] and in experiment [7] was inactive. Besides, the result in [8] was inactive.

Turning to `CCNP(=S)(OC)O/C(C)=C/C(=O)OC(C)C` (stereo unspecified), the result in experiment [1], in experiment [2], in experiment [3], in experiment [6] and in [7] was inactive.

Regarding `COC(=O)NC(=S)Nc1ccccc1NC(=S)NC(=O)OC`, the result in experiment [1], in experiment [2], in experiment [3], in [4] and in [8] was inactive.

Consider `CS(=O)(=O)c1cc(C(F)(F)F)ccc1C(=O)c1cnoc1C1CC1`, for which the result in [1], in experiment [2], in [3] and in [7] was inactive.

For `CCC(C)n1c(=O)[nH]c(C)c(Br)c1=O` (stereo unspecified), the AC50 in experiment [1] is 30.5 µM (active). Further, the call in experiment [2], in experiment [3], in [4] and in [10] was inactive.

With `N#Cc1c(Cl)cccc1Cl`, the call in [1], in experiment [2], in [6] and in experiment [8] was inactive.

With `Clc1nc(Cl)nc(Nc2ccccc2Cl)n1`, the compound was classed as inactive in [1], in [2], in experiment [3], in experiment [4], in experiment [7] and in experiment [8].

Source of the values: PubChem BioAssay (EPA / NIEHS).
